Data published in PubChem BioAssay (NCATS).
Where “and” joins values, the source holds several entries; their conditions need not be identical. Identical values can stand only once. Records with an inconclusive call do not appear. Where a call stands in place of a potency, no number is given. Unmarked numbers belong to inactive results. Calls of active or inactive are those of the source. Calls come from the whole dose curve; as a rule, active = well fitted curve in the direction sought with a large enough effect; inconclusive = small, poorly fitted or top-dose-only effect, or another doubt; inactive = no such curve, though single readings can be large; an effect the other way counts as inactive or inconclusive.

Tests used:
[1] = Viability qHTS for spleen associated tyrosine kinase inhibitor (SYKi) naive MV4-11 cells (AID 1963823); conditions: MV4-11 AML viability, CellTiter-Glo luminescence, 72 h; series mostly up to 45 µM; note: nearly all actives have a fitted effect of over 40% in size; note: potency is the fitted concentration of half-maximal effect
Outline: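 Seeding of 500 SYKi-naive MV4-11 cells per well onto pre-dispensed compounds preceded a 72 hr incubation at 37 C. Luminescent CellTiter-Glo signal, read after 10 min at room temperature, reflected viable cells.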

[2] = Viability qHTS for spleen associated tyrosine kinase inhibitor (SYKi) drug resistant MV4-11 cells (AID 1963824); conditions: SYKi-resistant MV4-11 viability, CellTiter-Glo, 72 h; series mostly up to 45 µM; note: nearly all actives have a fitted effect of over 35% in size; note: potency is the fitted concentration of half-maximal effect
Outline: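 SYK inhibitor-resistant MV4-11 AML cells, 500 per well, added to predispensed compounds and incubated 72 hr at 37 C, 5% CO2. Viability measured by CellTiter-Glo luminescence after 10 min at room temperature.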

[3] = Quantitative highthroughput screen to assess conditional lethalithy of NOMO1 cells grown in RPMI1640 with untreated serum (RPMI+s) (AID 1963876); conditions: NOMO1 AML cells in RPMI+serum, CellTiter-Glo viability, 48 h; series mostly up to 45.8 µM; note: nearly all actives have a fitted effect of over 35% in size; note: potency is the fitted concentration of half-maximal effect
Outline: (§1)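 Each medium arm—HPLM with 10% dialyzed FBS, or RPMI1640 with 5 mM glucose and 10% untreated or dialyzed FBS—was screened against an 11-point, 3-fold compound titration for 48 h at 37 °C, with CellTiter-Glo luminescence as endpoint.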

[4] = Quantitative highthroughput screen to assess conditional lethalithy of NOMO1 cells grown in RPMI1640 with dialyzed fetal bovine serum (RPMI+ds) (AID 1963877); conditions: NOMO1 in RPMI+dialyzed FBS viability, ATP luminescence, 48 h; series mostly up to 45.8 µM; note: nearly all actives have a fitted effect of over 30% in size; note: potency is the fitted concentration of half-maximal effect
Outline: as §1

[5] = Quantitative highthroughput screen to assess conditional lethalithy of NOMO1 cells grown in Human Plasma-Like Medium with dialyzed fetal bovine serum (HPLM+ds) (AID 1963878); conditions: NOMO1 AML cells in HPLM+ds, CellTiter-Glo viability, 48 h; series mostly up to 45.8 µM; note: nearly all actives have a fitted effect of over 35% in size; note: potency is the fitted concentration of half-maximal effect
Outline: as §1

[6] = Cellular viability qHTS for adrenocortical cancer (ACC) cell line SW-13 (AID 1963989); conditions: SW-13 ACC cells viability, CellTiter-Glo, 48 h; activity (max response): hits give low values; note: nearly all actives have a fitted effect of over 65% in size; note: potency is the fitted concentration of half-maximal effect;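 for activity (max response): cells grown in serum-free medium with ITS supplement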
Outline: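 SW-13 cells in ITS-supplemented serum-free DMEM were plated overnight, then exposed for 48 h at 37C to compound titrations (up to 46 uM final). Viability was read by CellTiter-Glo luminescence; four-parameter logistic fits gave IC50 and efficacy.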

[7] = Quantitative highthroughput screen to assess conditional lethalithy of P12 Ichikawa cells grown in Human Plasma-Like Medium with dialyzed fetal bovine serum (HPLM+ds) (AID 1963879); conditions: ATP luminescence, 48 h; Potency: viability; series mostly up to 45.8 µM; note: nearly all actives have a fitted effect of over 35% in size
Outline: as §1

[8] = Quantitative highthroughput screen to assess conditional lethalithy of P12 Ichikawa cells grown in RPMI1640 with dialyzed fetal bovine serum (RPMI+ds) (AID 1963880); conditions: ATP luminescence, 48 h; Potency: P12-Ichikawa viability; series mostly up to 45.8 µM; note: nearly all actives have a fitted effect of over 35% in size
Outline: as §1

[9] = Quantitative highthroughput screen to assess conditional lethalithy of P12 Ichikawa cells grown in RPMI1640 with untreated serum (RPMI+s) (AID 1963881); conditions: ATP luminescence, 48 h; Potency: viability; series mostly up to 45.8 µM; note: nearly all actives have a fitted effect of over 35% in size
Outline: as §1

[10] = Quantitative highthroughput screen to assess conditional lethalithy of SEM cells grown in Human Plasma-Like Medium with dialyzed fetal bovine serum (HPLM+ds) (AID 1963882); conditions: SEM B-ALL cells in HPLM+ds, CellTiter-Glo viability, 48 h; series mostly up to 45.8 µM; note: nearly all actives have a fitted effect of over 35% in size; note: potency is the fitted concentration of half-maximal effect
Outline: as §1

[11] = Quantitative highthroughput screen to assess conditional lethalithy of SEM cells grown in RPMI1640 with unreated serum (RPMI+s) (AID 1963883); conditions: SEM B-ALL cells, CellTiter-Glo viability, 48 h; series mostly up to 45.8 µM; note: nearly all actives have a fitted effect of over 35% in size; note: potency is the fitted concentration of half-maximal effect
Outline: as §1

[12] = Quantitative highthroughput screen to assess conditional lethalithy of SEM cells grown in RPMI1640 with dialyzed fetal bovine serum (RPMI+ds) (AID 1963884); conditions: SEM B-ALL cells, RPMI+dialyzed FBS, CellTiter-Glo viability, 48 h; series mostly up to 45.8 µM; note: nearly all actives have a fitted effect of over 35% in size
Outline: as §1

[13] = Cellular viability qHTS for adrenocortical cancer (ACC) cell line NCI-H295R (AID 1963990); conditions: CellTiter-Glo ATP luminescence, 48 h; series mostly up to 46.1 µM; note: nearly all actives have a fitted effect of over 60% in size; note: potency is the fitted concentration of half-maximal effect
Outline: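 Luminescent ATP read-out (CellTiter-Glo, 20 min RT) after 48 h drug exposure of NCI-H295R cells; a titration up to 46 uM final. Data normalized to doxorubicin (100% inhibition) and DMSO (0%); 4-parameter fit gives IC50, max response.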

COC(c1ccccc1)(c1ccccc1)[C@H](Oc1nc(C)cc(C)n1)C(=O)O
Potency [1]: inactive
Potency [2]: inactive
Potency [3]: inactive
Potency [4]: inactive
Potency [5]: inactive
activity (max response) [6]: 2.42% and -1.06%

CC(C)(C)Cn1c(N)nc2ccc(-c3[nH]c(C(C)(C)C)nc3-c3ccc(F)cc3)nc21
Potency [1]: 16.6 µM (active)
Potency [2]: 461 nM (active) and 14.8 µM (active)
Potency [3]: inactive
Potency [4]: inactive
Potency [7]: inactive
Potency [8]: inactive
Potency [9]: inactive
Potency [10]: inactive
Potency [6]: 25.1 µM (active)

N#Cc1c(O)c2c(-c3ccc(-c4ccccc4O)cc3)csc2[nH]c1=O
Potency [1]: inactive
Potency [2]: inactive
Potency [3]: inactive
Potency [4]: inactive
Potency [7]: inactive
Potency [8]: inactive
Potency [9]: inactive
Potency [10]: inactive
Potency [11]: inactive
Potency [12]: inactive
activity (max response) [6]: 4.91%
Potency [13]: inactive

O=C(O)CCNC(=O)c1ccc(N=Nc2ccc(O)c(C(=O)O)c2)cc1
Potency [1]: inactive
Potency [2]: inactive
Potency [3]: inactive
Potency [4]: inactive
Potency [7]: inactive
Potency [8]: inactive
Potency [9]: inactive
Potency [10]: inactive
Potency [11]: inactive
Potency [12]: inactive
activity (max response) [6]: 4.01% and 3.9%
Potency [13]: inactive

Cc1ccc(C(=O)Nc2cccc(C(F)(F)F)c2)cc1-c1ccc2nc(NCCN3CCOCC3)ncc2c1
Potency [1]: 184 nM (active) and 372 nM (active)
Potency [2]: 366 nM (active) and 742 nM (active)
Potency [3]: 5.9 µM (active)
Potency [4]: 4.69 µM (active)
Potency [5]: 4.18 µM (active)
Potency [10]: 4.69 µM (active)
Potency [11]: 4.18 µM (active)
Potency [6]: 14.1 µM (active)
Potency [13]: 22.4 µM (active)

CC(c1cc2ccccc2s1)N(O)C(N)=O (stereo not drawn)
Potency [1]: inactive
Potency [2]: inactive
Potency [3]: inactive
Potency [4]: inactive
Potency [7]: inactive
Potency [8]: inactive
Potency [9]: inactive
Potency [12]: inactive
activity (max response) [6]: -61.3%
Potency [13]: inactive
